This is an account of results in PubChem BioAssay (Tox21).

SMILES strings stand for the structures. Several values for one entry are separate records, joined by “and”; a condition that tells them apart may be missing. Identical values can stand only once. Results filed as inconclusive are left out. The source holds several records for some structures; these can differ, active in one and inactive in another. Activity calls are given as the source filed them. Unless noted, calls come from the whole dose curve; as a rule, active = well fitted curve in the direction sought with a large enough effect in the repeat runs; inconclusive = weak or mixed curves; inactive = no such curve, though single readings can be large; an effect the other way counts as inactive or inconclusive.

A short description of assay [1]: qHTS assay for identifying genotoxic compounds that show differential cytotoxicity against isogenic chicken DT40 cell lines with known DNA damage response pathways - wild type cell line (AID 743012). Note: nearly all actives have a fitted effect of over 60% in size. Note: potency is the fitted concentration of half-maximal effect. The procedure, abridged:
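Cells (DT40 wild type, 300/well) are treated with DMSO-dissolved compounds after a ~0.5 h pre-incubation and kept 40 h at 37 C/5% CO2. Viability is then measured by CellTiter-Glo luminescence following 30 min at room temperature.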
(Quantitative high-throughput screening tests each substance at several concentrations.)

Assay [2] is described as follows: qHTS assay for identifying genotoxic compounds that show differential cytotoxicity against isogenic chicken DT40 cell lines with known DNA damage response pathways - Rev3 mutant cell line (AID 743014). Note: nearly all actives have a fitted effect of over 55% in size. Note: potency is the fitted concentration of half-maximal effect.
Assay [3] can be described thus: qHTS assay for identifying genotoxic compounds that show differential cytotoxicity against isogenic chicken DT40 cell lines with known DNA damage response pathways - Rad54/Ku70 mutant cell line (AID 743015). Note: nearly all actives have a fitted effect of over 60% in size. Note: potency is the fitted concentration of half-maximal effect.
Assay [4] in a line: qHTS assay to identify small molecule antagonists of the androgen receptor (AR) signaling pathway - cell viability counter screen (AID 743033; note: nearly all actives have a fitted effect of over 45% in size).
A short description of assay [5]: qHTS assay to identify small molecule antagonists of the androgen receptor (AR) signaling pathway using the MDA cell line - cell viability counter screen (AID 743041; note: nearly all actives have a fitted effect of over 45% in size). The procedure, abridged: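 Cells were plated at 3,000 per well and left 5 h. Compounds in DMSO were then pinned in, followed by R1881. After 16 h at 37C, CellTiter-Fluor fluorescence gave viability.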

Assay [6] deals with Androgen receptor (Homo sapiens) (UniProt P10275). Kind of assay: qHTS assay to identify small molecule antagonists of the androgen receptor (AR) signaling pathway (AID 743035; active = well fitted inhibition curve with a large enough effect in the signal ratio in the repeat runs, not every such curve was filed as active; the % refers to the signal ratio). The procedure, abridged: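 Antagonism is scored as loss of R1881-driven beta-lactamase reporter expression in HEK293 cells carrying the reporter under a UAS element, after 16 h co-treatment at 37C and a 2 h room-temperature FRET substrate read.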
Chain of Androgen receptor (Homo sapiens) (P10275 whole entry, looked up): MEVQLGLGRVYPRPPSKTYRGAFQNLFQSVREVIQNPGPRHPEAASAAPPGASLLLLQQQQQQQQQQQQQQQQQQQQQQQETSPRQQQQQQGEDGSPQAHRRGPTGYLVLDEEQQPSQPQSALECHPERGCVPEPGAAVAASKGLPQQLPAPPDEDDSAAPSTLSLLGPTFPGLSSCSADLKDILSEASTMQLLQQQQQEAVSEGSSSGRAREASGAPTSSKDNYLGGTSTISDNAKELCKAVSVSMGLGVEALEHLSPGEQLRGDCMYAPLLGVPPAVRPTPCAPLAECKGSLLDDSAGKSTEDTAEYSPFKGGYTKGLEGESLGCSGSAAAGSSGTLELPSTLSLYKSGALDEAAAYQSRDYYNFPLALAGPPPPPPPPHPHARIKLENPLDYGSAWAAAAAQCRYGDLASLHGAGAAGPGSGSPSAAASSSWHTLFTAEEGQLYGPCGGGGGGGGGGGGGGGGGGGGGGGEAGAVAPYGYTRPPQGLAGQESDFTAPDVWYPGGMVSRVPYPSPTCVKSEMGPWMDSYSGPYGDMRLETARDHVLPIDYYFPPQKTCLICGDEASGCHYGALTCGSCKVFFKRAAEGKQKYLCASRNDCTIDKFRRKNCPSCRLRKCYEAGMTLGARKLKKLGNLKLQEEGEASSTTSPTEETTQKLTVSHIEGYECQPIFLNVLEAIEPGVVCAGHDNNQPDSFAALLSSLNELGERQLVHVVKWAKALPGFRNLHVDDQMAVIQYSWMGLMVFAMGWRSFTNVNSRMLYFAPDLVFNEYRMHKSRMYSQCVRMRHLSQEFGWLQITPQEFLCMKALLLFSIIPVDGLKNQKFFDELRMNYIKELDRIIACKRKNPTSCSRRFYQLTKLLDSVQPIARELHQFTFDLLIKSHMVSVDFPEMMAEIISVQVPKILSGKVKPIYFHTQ

The target is the same in assay [7]. Kind of assay: qHTS assay to identify small molecule agonists of the androgen receptor (AR) signaling pathway (AID 743036; active = well fitted activation curve with a large enough effect in the signal ratio in the repeat runs, with a control signal flat, not every such curve was filed as active; the % refers to the signal ratio). The procedure, abridged: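 AR-UAS-bla HEK293 cells, plated 4 h before dosing, were treated with compound for 16 h at 37C. beta-Lactamase reporter read after 2 h with LiveBLAzer B/G FRET substrate at room temperature.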
For assay [8] the target is unchanged. Kind of assay: qHTS assay to identify small molecule agonists of the androgen receptor (AR) signaling pathway using the MDA cell line (AID 743040; note: nearly all actives have a fitted effect of over 20% in size). The procedure, abridged:
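Cells plated, 5 h at 37C/0% CO2; compound or DMSO pinned; 16 h at 37C; ONE-Glo added; luminescence measured after 30 min at room temperature. Reporter line: MDA-kb2 with MMTV-luciferase responsive to AR and GR.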

Assay [9] shares this target. Kind of assay: qHTS assay to identify small molecule antagonists of the androgen receptor (AR) signaling pathway using the MDA cell line (AID 743042; note: nearly all actives have a fitted effect of over 55% in size). The procedure, abridged:
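Antagonist mode: compounds plus R1881 agonist added to MDA-kb2 AR-luc cells, incubated 16 h at 37C. Luciferase reporter luminescence quantified, with multiplexed CellTiter-Fluor readout for cell viability.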

Consider `ClCCOCCCl`, for which the Potency result in assay [1], in [2] and in [3] was “inactive” throughout. The compound was classed as inactive in assay [4] and in [5].

With `OCc1ccco1`, the Potency result in assay [1], in [2] and in assay [3] was “inactive” throughout. Also, the compound was classed as inactive in [4] and in [5].

In the case of `O=C/C=C/c1ccccc1`, the Potency entry in [1], in assay [2] and in [3] was “inactive” in each case. For the same compound, the compound was called inactive in assay [4] and in [5].

As for `C=CC#N`, the Potency result in [1], in [2] and in [3] was “inactive” each time. For the same compound, the call in [4] and in assay [5] was inactive.

`C=CC(=O)OCCCCCC(C)C`: the Potency result in [1], in [2], in assay [3], in assay [6] and in assay [9] was “inactive” each time. Moreover, the compound was called inactive in assay [4], in [7], in [8] and in assay [5].

Take `CC(C)CCCCCCOC(=O)c1ccccc1C(=O)OCCCCCCC(C)C`: the Potency result in assay [1], in assay [2], in [3] and in assay [9] was “inactive” in each case. The outcome in assay [4], in assay [7] and in assay [8] was inactive.

Turning to `CCOC(=O)CC(SP(=O)(OC)OC)C(=O)OCC` (configuration not stated), the Potency entry in assay [1], in assay [2] and in [3] was “inactive” in each case. In addition, the result in assay [4] and in assay [5] was inactive.

As to `CC(=O)/C=C/c1ccccc1`, the Potency result in assay [1], in [2] and in assay [3] was “inactive” each time. Also, in [4], the result was inactive.

With `O=S(=O)(O)OOS(=O)(=O)O`, the Potency entry in assay [1], in assay [2] and in [3] was “inactive” throughout. Moreover, the outcome in assay [4] and in assay [5] was inactive.

With `Cc1ccc(O)c(C)c1`, the Potency entry in [1], in assay [2] and in assay [3] was “inactive” in each case. Further, the compound was called inactive in assay [4] and in assay [5].

For the compound `CNC(=O)O/N=C(\SC)C(=O)N(C)C`, the Potency entry in [1], in [6] and in [9] was “inactive” throughout. Besides, the Potency was 61.1 µM (active) in assay [2] and 54.4 µM (active) in assay [3]. Besides, the result in assay [4], in assay [7], in assay [8] and in [5] was inactive.

For `Nc1ccc(N)cc1`, the Potency is 54.7 µM (active) in assay [1]; 19.4 µM (active) and 54.5 µM (active) in [2]; 26.6 µM (active) and 21.8 µM (active) in [3]. For the same compound, the compound was classed as inactive in assay [4] and in [5].

In the case of `CCSC(=O)N1CCCCCC1`, the Potency entry in [1], in [2] and in [3] was “inactive” throughout. For the same compound, the compound was classed as inactive in assay [4].

For the compound `Cc1cccc(C)c1NC(=O)CN1CCCC1=O`, the Potency result in assay [1], in assay [2] and in assay [3] was “inactive” in each case. For the same compound, the outcome in [4] and in [5] was inactive.

With `[N-]=[N+]=CC(=O)OC[C@H](N)C(=O)O`, the Potency result in [1], in [2] and in assay [3] was “inactive” in each case. The outcome in [4] and in assay [5] was inactive.

Consider `NNc1ccccc1`, for which the Potency entry in assay [1] was “inactive”. Besides, the Potency result in assay [2] was “inactive and 60.4 µM (active)”; in [3], “inactive and 48 µM (active)”. In addition, the compound was classed as inactive in [4] and in [5].

Consider `C[C@]12CC[C@H](O)CC1=CC[C@@H]1[C@@H]2CC[C@]2(C)C(=O)CC[C@@H]12`, for which the Potency in [1] was 29.8 µM (active); in assay [2] it was 26.6 µM (active) and 68.7 µM (active) and 54.5 µM (active); in assay [3], 29.8 µM (active) and 61.2 µM (active) and 54.5 µM (active). Besides, the outcome in [4] and in assay [5] was inactive.

As for `CNCC(O)c1ccc(O)cc1` (configuration not stated), the Potency entry in [1], in [2] and in [3] was “inactive” throughout. Further, the result in [4] and in [5] was inactive.

`CSc1nnc(C(C)(C)C)c(=O)n1N`: the Potency entry in assay [1], in assay [2] and in [3] was “inactive” throughout. Also, the outcome in assay [4] and in assay [5] was inactive.

Take `COC(=O)Nc1cccc(OC(=O)Nc2cccc(C)c2)c1`: the Potency entry in assay [1], in [2] and in assay [3] was “inactive” throughout. The outcome in assay [4] was inactive.

On to `Clc1cnc(Oc2ccc(Oc3ncc(Cl)cc3Cl)cc2)c(Cl)c1`, for which the Potency entry in assay [1] and in assay [2] was “inactive” throughout. The Potency entry in [3] was “inactive and 30.6 µM (active)”. Also, the compound was called inactive in [4] and in [5].

Regarding `CC(C)(C)C(=O)CCl`, the Potency entry in [1], in [2], in assay [3], in [6] and in assay [9] was “inactive” in each case. For the same compound, the call in assay [4], in [7], in assay [8] and in assay [5] was inactive.

Regarding `CN(C)NC(=O)CCC(=O)O`, in assay [4], the call was inactive.
